One test deals with T1, GST-ANAC092(1-176) (Arabidopsis thaliana, UniProt Q9FKA0 1-176).
T1 sequence: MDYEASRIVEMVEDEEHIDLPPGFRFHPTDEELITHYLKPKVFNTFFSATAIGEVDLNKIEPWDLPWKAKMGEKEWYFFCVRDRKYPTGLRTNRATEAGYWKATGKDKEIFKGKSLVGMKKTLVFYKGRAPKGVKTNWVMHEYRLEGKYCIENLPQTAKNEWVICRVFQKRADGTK
Description: universal protein binding microarray (PBM); transcription factors of Arabidopsis thaliana; high values mean tight binding. Conditions: protein: recombinant; tags: GST; chain copies: 2; dsDNA, one strand shown. The procedure, abridged: (§1)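 GST-tagged proteins (NAC-domain, full-length or DNA-binding-domain) were induced in cells, with zinc acetate supplied for zinc-finger proteins, then purified on glutathione–Sepharose 4B. Each was tested in duplicate at 200 to 500 nM final on custom all-10-mer Agilent 4 × 180K arrays rendered double-stranded by primer extension. The binding value is the normalised enrichment score (E-score) across gapped and ungapped 8-mers.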
As for ACGCAACC, the binding signal was determined as 0.483 E-score.

For the sequence ACGGAAGC, the binding signal was 0.299 E-score.

On to CTTGCGTC, for which the binding signal was 0.337 E-score.

GTCACGCA: the binding signal worked out at 0.319 E-score.

Take ATTGCGTG: the binding signal stood at 0.494 E-score.

For the sequence ATAGCGTG, the binding signal is 0.464 E-score.

On to GATTGACC, for which the binding signal was 0.141 E-score.

Regarding CACGTTAA, the binding signal worked out at 0.429 E-score.

AGTCAAAA: the binding signal was 0.157 E-score.

With TAGAGTAA, the binding signal came out at 0.177 E-score.

Turning to GACGCAAA, the binding signal was determined as 0.382 E-score.

With AGACACGC, the binding signal stood at 0.364 E-score.

On to CTTGCGTA, for which the binding signal was found to be 0.471 E-score.

For TAACGTGA, the binding signal is 0.42 E-score.

For the sequence ACGCAAGG, the binding signal stood at 0.399 E-score.

Regarding GACGTCAA, the binding signal was found to be 0.16 E-score.

For the sequence AAACGTGT, the binding signal worked out at 0.424 E-score.

For AAGCGTAA, the binding signal was 0.214 E-score.

As to CAACACGC, the binding signal was 0.418 E-score.

As for GAACACGC, the binding signal amounted to 0.382 E-score.

Take CGTCAACG: the binding signal amounted to 0.117 E-score.

As to ACGTCACT, the binding signal turned out to be 0.383 E-score.

Take ACACTCAA: the binding signal turned out to be 0.425 E-score.

As for CGTGCACG, the binding signal is 0.354 E-score.

On to ACGTCTCC, for which the binding signal amounted to 0.21 E-score.

Turning to TGACGTAA, the binding signal stood at 0.449 E-score.

For the sequence AATAGCGT, the binding signal turned out to be 0.39 E-score.

With AACTTGAC, the binding signal was determined as 0.0775 E-score.

As to ATTCCGTG, the binding signal was 0.408 E-score.

Regarding ACGCAATA, the binding signal was 0.444 E-score.

The target of another test is GST-NTL6(1-168) (Arabidopsis thaliana, UniProt Q9SCK6 1-168). Described as above. Conditions: protein: recombinant; tags: GST; chain copies: 2; dsDNA, one strand shown. A digest of the protocol: as §1
Chain of GST-NTL6(1-168) (Q9SCK6 1-168): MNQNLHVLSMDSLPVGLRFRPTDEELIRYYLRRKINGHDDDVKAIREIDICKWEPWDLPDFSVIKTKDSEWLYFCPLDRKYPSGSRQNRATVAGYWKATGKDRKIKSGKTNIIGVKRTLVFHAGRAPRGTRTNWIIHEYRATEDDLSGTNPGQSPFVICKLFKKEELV
As to ACGGAAGC, the binding signal stood at 0.0877 E-score.

Take AGTTTGAC: the binding signal stood at 0.0778 E-score.

GTTGACTA: the binding signal came out at 0.072 E-score.

Take ATAGCGTG: the binding signal came to 0.0569 E-score.

CACGTTAA: the binding signal was determined as 0.0985 E-score.

On to TAACGTGA, for which the binding signal was found to be 0.0647 E-score.

For TAAGTCAA, the binding signal came to 0.268 E-score.

AAACGTGT: the binding signal turned out to be 0.0946 E-score.

For the sequence TAAGGTCA, the binding signal stood at 0.242 E-score.

For the sequence AAGCGTAA, the binding signal stood at 0.0576 E-score.

As to GAACACGC, the binding signal was determined as 0.0566 E-score.

As for ACGTCACT, the binding signal came out at 0.0658 E-score.

On to ATGTCAAC, for which the binding signal is 0.0563 E-score.

For ATTCCGTG, the binding signal worked out at 0.129 E-score.

A further test deals with T2, GST-ANAC019 NAC domain (Arabidopsis thaliana, UniProt Q9C932 14-162).
T2 sequence: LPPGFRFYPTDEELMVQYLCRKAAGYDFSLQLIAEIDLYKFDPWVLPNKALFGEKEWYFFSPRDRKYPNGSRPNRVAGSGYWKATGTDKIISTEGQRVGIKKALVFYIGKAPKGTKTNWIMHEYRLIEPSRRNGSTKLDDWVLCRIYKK
Described as above. The conditions noted are these: protein: recombinant; tags: GST; chain copies: 2; dsDNA, one strand shown. The procedure, abridged:
as §1
Consider ACGCAACC, for which the binding signal was 0.455 E-score.

Take ACGGAAGC: the binding signal stood at 0.436 E-score.

Take CTTGCGTC: the binding signal was determined as 0.0715 E-score.

As to GTCACGCA, the binding signal was found to be 0.307 E-score.

As to ATTGCGTG, the binding signal was determined as 0.466 E-score.

For the sequence AGTTTGAC, the binding signal came out at 0.068 E-score.

In the case of GTTGACTA, the binding signal amounted to 0.079 E-score.

In the case of ATAGCGTG, the binding signal turned out to be 0.174 E-score.

Regarding CACGTTAA, the binding signal turned out to be 0.125 E-score.

As for AGTCAAAA, the binding signal came out at 0.0721 E-score.

Consider GACGCAAA, for which the binding signal was 0.0555 E-score.

As for AGACACGC, the binding signal amounted to 0.0909 E-score.

In the case of CTTGCGTA, the binding signal came to 0.382 E-score.

Take TAACGTGA: the binding signal stood at 0.144 E-score.

With ACGCAAGG, the binding signal was 0.084 E-score.

Take AAACGTGT: the binding signal is 0.269 E-score.

Regarding AAGCGTAA, the binding signal was found to be 0.168 E-score.

As to CAACACGC, the binding signal came out at 0.304 E-score.

For the sequence GAACACGC, the binding signal is 0.289 E-score.

In the case of CGTCAACG, the binding signal came out at 0.109 E-score.

Turning to ACGTCACT, the binding signal was determined as 0.365 E-score.

As to ACACTCAA, the binding signal was 0.116 E-score.

In the case of CGTGCACG, the binding signal is 0.464 E-score.

With GACTTTTA, the binding signal came out at 0.0971 E-score.

Regarding ACGTCTCC, the binding signal is 0.411 E-score.

Turning to TGACGTAA, the binding signal stood at 0.368 E-score.

Take ATTCCGTG: the binding signal was determined as 0.438 E-score.

As to ACGCAATA, the binding signal amounted to 0.233 E-score.

Another test deals with T3, GST-ANAC055(1-171) (Arabidopsis thaliana, UniProt Q9LDY8 1-171).
T3 sequence: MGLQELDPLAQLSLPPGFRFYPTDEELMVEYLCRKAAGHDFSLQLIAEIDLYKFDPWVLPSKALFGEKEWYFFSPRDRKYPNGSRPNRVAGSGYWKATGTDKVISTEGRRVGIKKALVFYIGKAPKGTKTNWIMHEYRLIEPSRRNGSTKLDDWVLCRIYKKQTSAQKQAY
Described as above. Conditions: protein: recombinant; tags: GST; chain copies: 2; dsDNA, one strand shown. A digest of the protocol: as §1
As to ACGCAACC, the binding signal turned out to be 0.421 E-score.

Turning to ACGGAAGC, the binding signal turned out to be 0.374 E-score.

Regarding CTTGCGTC, the binding signal turned out to be 0.0764 E-score.

In the case of GTCACGCA, the binding signal came to 0.236 E-score.

Consider ATTGCGTG, for which the binding signal turned out to be 0.452 E-score.

As for AGTTTGAC, the binding signal turned out to be 0.118 E-score.

As to GTTGACTA, the binding signal worked out at 0.0652 E-score.

On to ATAGCGTG, for which the binding signal turned out to be 0.167 E-score.

With GATTGACC, the binding signal came out at 0.0576 E-score.

For the sequence CACGTTAA, the binding signal is 0.243 E-score.

Turning to TAGAGTAA, the binding signal stood at 0.0921 E-score.

On to AGACACGC, for which the binding signal is 0.0867 E-score.

CTTGCGTA: the binding signal came out at 0.306 E-score.

As for TAACGTGA, the binding signal is 0.213 E-score.

As to TAAGTCAA, the binding signal was 0.121 E-score.

In the case of ACGCAAGG, the binding signal turned out to be 0.106 E-score.

Values taken from paper PMC4081100, “A DNA-binding-site landscape and regulatory network analysis for NAC transcription factors in Arabidopsis thaliana”.
